Source: PubChem (Johns Hopkins Ion Channel Center)
The list is not random: actives were taken first. Their share in the collection is about 1.6%.
KCNQ2 inh = blocks the rat KCNQ2 potassium channel. CHO-K1 KCNQ2, FluxOR thallium flux, 20 min; stronger effect = lower value. B-score at 10 µM. actives 1.1% (n = 310,000). AID 2156;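 active means fluorescence ratio B-score at most minus 3 library SDs, with starting brightness B-score within 2 library SDs, cut at about -5.5 in these data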
KCNQ2 pot = potentiators of rat KCNQ2 potassium channel; O88943; CHO-K1 KCNQ2, FluxOR thallium flux fluorescence; stronger effect = higher value; B-score at 10 µM; actives 0.54% (n = 310,000); AID 2239;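 active means fluorescence ratio B-score at least 3 SD of library B-scores, with initial fluorescence B-score within 3 of them, cut at about 5.3 in these data; same plate scores as AID 2156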;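 further: B-score of peak minus minimum over baseline fluorescence ratio after K+ and Tl+ stimulus; positive B-score means potentiation of KCNQ2 with more thallium influx and brighter signal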
Kir21 conf inh = confirmation of mouse Kir2.1 potassium channel inhibitors | shares compounds with KCNQ2 pot | Kir2.1-expressing cells, FluxOR thallium flux fluorescence; stronger effect = lower value | Tl flux remaining, % of negative control (stronger effect = lower value), % at 10 µM | actives 41% (n = 2,300) | AID 2032;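 active means Primary-screen hit whose thallium flux fell at least 3 control SD below untreated wells in both duplicates, with normal baseline fluorescence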;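 further: 0% = blank wells without stimulus and 100% = stimulated no-compound controls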
HEK293 Tl flux = alters thallium flux in parental HEK293 cells, Kir2.1 counter-screen; shares compounds with KCNQ2 pot; FluxOR thallium flux fluorescence; 0% = unstimulated blank wells; FluxOR signal as % of negative control (100 = no effect), % at 10 µM; actives 19% (n = 2,300); AID 2105;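 active means dye signal at least 3 control SD above or below untreated wells in both duplicates, raw fluorescence within 3, either direction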;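 further: percent is based on the flux ratio of peak minus minimum fluorescence over baseline F0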
CHO-K1 Tl ctr = counter-screen for KCNQ2 potentiators: effect in parental CHO-K1 cells. actives 43% (n = 1,200). shares compounds with KCNQ2 pot. activity increase over 3SD of controls, % at 10 µM. FluxOR thallium flux fluorescence; zero = vehicle mean+3SD, 100% = vehicle-minus-blank window. AID 2282;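 active means signal rise of at least 3 SD above the untreated control mean, in both duplicate wells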;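 further: counter screen of KCNQ2 potentiator hits so any rise reflects channel-independent effects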
KCNQ1 sel pot = tests whether KCNQ2 potentiators also act on human KCNQ1; shares compounds with KCNQ2 pot; actives 28% (n = 1,200); activation over 3SD threshold, % at 10 µM; CHO KCNQ1 stable, FluxOR thallium flux fluorescence; beyond 3SD, as % of vehicle-control signal;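 active means fluorescence ratio rise of at least 3 SD of vehicle wells above their mean, in both replicate wells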;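 further: 0% = vehicle mean plus 3 SD and 100% = vehicle minus unstimulated blank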
Target sequence (P51787 whole entry, looked up): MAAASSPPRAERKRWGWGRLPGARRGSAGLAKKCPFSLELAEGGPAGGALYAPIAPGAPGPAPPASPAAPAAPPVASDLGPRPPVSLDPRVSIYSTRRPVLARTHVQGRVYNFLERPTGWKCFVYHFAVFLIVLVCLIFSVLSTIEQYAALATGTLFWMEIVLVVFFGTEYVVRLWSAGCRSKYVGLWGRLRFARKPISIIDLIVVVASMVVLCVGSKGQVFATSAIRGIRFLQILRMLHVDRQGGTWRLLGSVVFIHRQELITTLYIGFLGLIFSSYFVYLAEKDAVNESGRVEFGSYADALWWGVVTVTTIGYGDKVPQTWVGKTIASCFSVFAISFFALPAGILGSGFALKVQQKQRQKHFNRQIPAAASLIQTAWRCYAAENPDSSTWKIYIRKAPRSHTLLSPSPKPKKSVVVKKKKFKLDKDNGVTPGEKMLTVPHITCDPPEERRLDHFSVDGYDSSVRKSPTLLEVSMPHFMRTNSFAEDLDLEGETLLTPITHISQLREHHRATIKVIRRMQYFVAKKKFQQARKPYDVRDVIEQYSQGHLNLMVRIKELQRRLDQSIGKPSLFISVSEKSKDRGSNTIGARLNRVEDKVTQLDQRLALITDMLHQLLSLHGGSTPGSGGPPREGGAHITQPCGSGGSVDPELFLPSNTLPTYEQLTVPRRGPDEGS
KCNQ2 pot confirm = confirmation of rat KCNQ2 potassium channel potentiators. AID 2287. shares compounds with KCNQ2 pot. CHO-KCNQ2 cells, FluxOR thallium flux fluorescence. actives 68% (n = 1,200). potentiation, less the hit threshold, % at 10 µM;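 active means fluorescence ratio rising 3 SD or more over the vehicle control mean in both replicates, plus primary screen hit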;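 further: peak minus minimum thallium fluorescence divided by baseline after K/Tl stimulus; 0% = vehicle mean plus 3 SD and 100% = vehicle minus unstimulated blank difference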
Kir2-1 sel = tests whether KCNQ2 potentiators also affect mouse Kir2.1; shares compounds with KCNQ2 pot; actives 2% (n = 1,200); HEK293 Kir2.1, FluxOR thallium flux fluorescence; activity over 3SD threshold, % at 10 µM;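 active means fluorescence ratio rise of at least 3 SD above the vehicle-control mean, seen in both replicates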;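 further: 0% = vehicle mean plus 3 SD and 100% = vehicle minus no-stimulus blank window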
KCNQ2 W236L MoA = potentiates the retigabine-insensitive rat KCNQ2 W236L mutant channel; CHO KCNQ2-W236L, automated patch clamp current; current increase over 3SD of negative controls (%), stronger effect = higher value, % at 25 µM; shares compounds with KCNQ2 pot; actives 10% (n = 940);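 active means current increase at least 3 SD of the untreated controls above them in both duplicate recordings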
The depositor's hits bear a star; i = inactive; . = not tested or not shown.

SMILES | KCNQ2 inh | KCNQ2 pot | Kir21 conf inh | HEK293 Tl flux | others
CCCC(=O)NC(Nc1ccccc1F)C(Cl)(Cl)Cl (stereo not given) | i | 0.26 | 58%* | 62%*
CCCC/C=C/C(NC(=O)CCc1ccccc1)c1ccccc1 (stereo not given) | i | . | . | .
CN(c1ccc(C(=O)NCCSCc2c(F)cccc2Cl)cc1)S(C)(=O)=O | i | . | . | .
Cc1ccc(C(=O)N2CCN(c3ccccc3)CC2)cc1S(=O)(=O)N1CCCC1 | i | 1.7 | i | i
CCC(CC)NC(=O)c1ccccc1Oc1ccccc1 | i | . | 55%* | i
CCCc1cc(=O)[nH]c(SCC(=O)c2cc(C)n(CCOC)c2C)n1 | i | 0.18 | . | .
COC(=O)c1ccc(Oc2nc(NC(C)C)nc(N(C)C)n2)cc1 | i | 11* | i | i | CHO-K1 Tl ctr=-16;KCNQ1 sel pot=-12;KCNQ2 pot confirm=-26;Kir2-1 sel=-32
COc1cc(CNc2cccc(F)c2)cc(Br)c1O | i | 11* | i | i | CHO-K1 Tl ctr=2.4*;KCNQ1 sel pot=-8;KCNQ2 pot confirm=-6;Kir2-1 sel=-23
Cc1ccc(C(C)NC(=O)c2ccc3c(c2)OCO3)cc1C (stereo not given) | i | 10* | i | i | CHO-K1 Tl ctr=-17;KCNQ1 sel pot=-2;KCNQ2 pot confirm=52*;Kir2-1 sel=-32;KCNQ2 W236L MoA=i
Cc1cc2c(cc1S(=O)(=O)NCCc1ccccc1)NC(=O)CO2 | i | 1.8 | . | .
O=C1NC(c2ccccc2)=C(c2ccc3ccccc3n2)C(c2ccccc2)N1 (stereo not given) | i | . | . | .
Cc1ccc(N=C2CCCCCN2C)c(C#N)c1 | i | . | . | .
Cc1ccc(C(C)(C)C)c(OCCCn2ccnc2)c1 | i | . | . | .
Cc1nnc(NC(=O)c2nc(S(=O)(=O)Cc3ccccc3C)ncc2Cl)s1 | i | 12* | i | i | CHO-K1 Tl ctr=-14;KCNQ1 sel pot=62*;KCNQ2 pot confirm=77*;Kir2-1 sel=-41;KCNQ2 W236L MoA=35%*
CCN(CC)S(=O)(=O)c1ccc(N2CCOCC2)c(NC(=O)c2ccccc2F)c1 | i | . | . | .
CCc1ccc(CNC(=O)C2CC(=O)N(C3CCCC3)C2)cc1 (stereo not given) | i | 1.3 | . | .
CC(=O)[C@@]1(O)CC[C@H]2[C@@H]3CCC4=CC(=O)CC[C@]4(C)[C@H]3CC[C@@]21C | i | 0.03 | . | .
COc1cccc(NC(=O)COC(=O)c2ccccc2C(=O)N2CCN(c3ccccc3)CC2)c1 | i | . | . | .
CC1=CCC2C(=O)N(c3ccc(OC(=O)c4ccco4)cc3)C(=O)C2C1 (stereo not given) | i | . | 64%* | 128%*
O=C(O)c1[nH]c2ccccc2c1CC(=O)N1CCN(c2ccccc2)CC1 | i | . | . | .
Cc1ccc(-n2ncc(C(=O)Nc3cc(Cl)cc(Cl)c3)c2C2CCNCC2)cc1C | i | . | i | i
Cn1nc(C(F)(F)F)c(/C=N/OC(=O)c2ccccc2)c1SCc1ccc(Cl)cc1 | i | . | . | .
Cc1cccc(CS(=O)(=O)c2ncc(Cl)c(C(=O)Nc3nnc(C(C)C)s3)n2)c1 | i | 13* | . | . | CHO-K1 Tl ctr=-10;KCNQ1 sel pot=-6;KCNQ2 pot confirm=99*;Kir2-1 sel=-64;KCNQ2 W236L MoA=49%*
O=C(Nc1cc(S(=O)(=O)Nc2ccccc2Cl)ccc1O)c1sc2cc(Cl)ccc2c1Cl | i | 0.79 | . | .
CCCCn1nc(NC(=O)CC)c2cc3cc(OC)ccc3nc21 | i | 1 | . | .
CCCCn1cnc2sc(-c3ccccc3)cc2c1=O | i | 0.71 | . | .
COc1ccc(C2=NS(=O)(=O)N(C)C(C(=O)NCc3ccccn3)=C2)cc1OC | i | . | . | .
COc1ccc(CN2CCN(C(=O)Cn3ncn4cccc4c3=O)CC2)c(OC)c1OC | i | 1.1 | . | .
Cc1cccc(NC(=S)NC(=O)c2ccco2)c1C | i | 9.9* | i | 364%* | CHO-K1 Tl ctr=-10;KCNQ1 sel pot=-2;KCNQ2 pot confirm=46*;Kir2-1 sel=-28;KCNQ2 W236L MoA=i
